Experimental findings from PubChem BioAssay (EPA / NIEHS) are described below.

Where “and” joins values, the source holds several entries; their conditions need not be identical. Equal values may be shown once. Records with an inconclusive call do not appear. More than one record can exist for a structure, and the calls need not agree. Calls of active or inactive are those of the source. Rule for the calls, unless noted: active = hit-call score of the fitted dose curve at least 0.9, where 1 is the maximum; inactive = score below 0.9.

Read-out in experiment [1]: Monocyte Chemoattractant Protein-1 (MCP1), CCL2 (gene 6347)
Put plainly: BSK_LPS_MCP1: BioMAP Diversity Plus: LPS Assay for Monocyte Chemoattractant Protein-1 (MCP1) Biomarker Activity (AID 2283081).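 For AC50: secreted MCP-1 protein quantified by ELISA in culture supernatant.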 Particulars: primary human HUVEC with PBMC; actives raise or lower the signal. Summed up: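 LPS-stimulated HUVEC/PBMC co-culture; chemical, 24 h; MCP-1 by ELISA; bidirectional fit vs DMSO; cytotoxicity via SRB (0.1% stain, 10% TCA fix, 560 nm) in parallel wells.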

Experiment [2] in a line: BSK_LPS_PGE2: BioMAP Diversity Plus: LPS Assay for Prostaglandin E2 (PGE2) Biomarker Activity (AID 2283082).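 For AC50: secreted prostaglandin E2 measured by ELISA in LPS-stimulated co-culture.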 Particulars: primary human HUVEC with PBMC; actives raise or lower the signal. The procedure, abridged: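 LPS-activated HUVEC/PBMC co-culture; cmpd dosed, 24 h; PGE2 by ELISA; bidirectional fit vs DMSO; SRB (0.1%, TCA-fixed, 560 nm) in parallel plates for overt cytotox.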

Read-out in experiment [3]: Macrophage colony-stimulating factor (MCSF), CSF1 (gene 1435)
The experiment is described as follows: BSK_LPS_MCSF: BioMAP Diversity Plus: LPS Assay for Macrophage colony-stimulating factor (MCSF) Biomarker Activity (AID 2283083). Conditions: primary human HUVEC with PBMC; actives raise or lower the signal. Summed up: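 Compound is added to a human vascular primary co-culture of umbilical vein endothelium and blood mononuclear cells. After 24 h, M-CSF is quantified by ELISA. Signal changes are fitted in both directions against DMSO.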

Read-out in experiment [4]: Tissue Factor, F3 (gene 2152)
The experiment is described as follows: BSK_LPS_TissueFactor: BioMAP Diversity Plus: LPS Assay for Tissue Factor Biomarker Activity (AID 2283084). Conditions: primary human HUVEC with PBMC; actives raise or lower the signal. The procedure, abridged:
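In this co-culture system of umbilical vein endothelium with PBMC, stimulated with LPS, cell-surface CD142 is detected by ELISA at 24 h. Endpoint values derive from bidirectional fitting, DMSO serving as baseline.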

Read-out in experiment [5]: Vascular cell adhesion molecule 1 (VCAM1), VCAM1 (gene 7412)
Put plainly: BSK_LPS_VCAM1: BioMAP Diversity Plus: LPS Assay for Vascular cell adhesion molecule 1 (VCAM1) Biomarker Activity (AID 2283086). Particulars: primary human HUVEC with PBMC; actives raise or lower the signal. Summed up: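 HUVEC + PBMC co-culture, LPS system; compound 24 h; VCAM-1 by ELISA; bidirectional fit vs DMSO control; parallel SRB (0.1%, TCA-fixed, 560 nm) for cytotoxicity.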

Read-out in a further experiment: CD38, CD38 (gene 952)
The experiment is described as follows: BSK_SAg_CD38: BioMAP Diversity Plus: SAg Assay for CD38 Biomarker Activity (AID 2283087). Conditions: primary human HUVEC with PBMC; actives raise or lower the signal. The procedure, abridged:
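Human HUVEC plus PBMC co-culture stimulated with superantigen; CD38 measured by ELISA 24 h after chemical dosing. Fluorescence read-out, bidirectional fit against DMSO; cytotoxicity tracked in parallel by SRB and Alamar Blue.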

Read-out in the next experiment: CD40, CD40 (gene 958)
Put plainly: BSK_SAg_CD40: BioMAP Diversity Plus: SAg Assay for CD40 Biomarker Activity (AID 2283088). Particulars: primary human HUVEC with PBMC; actives raise or lower the signal. Summed up:
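Fluorescence ELISA read-out of CD40 from umbilical vein endothelium plus peripheral blood mononuclear cells, sampled 24 h after dosing. Values come from bidirectional curve fitting with DMSO as baseline.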

Read-out in a further experiment: CD69, CD69 (gene 969)
Put plainly: BSK_SAg_CD69: BioMAP Diversity Plus: SAg Assay for CD69 Biomarker Activity (AID 2283089).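 For AC50: cell surface CD69 protein quantified by ELISA with fluorescence detection.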 Particulars: primary human HUVEC with PBMC; actives raise or lower the signal. Summed up: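 ELISA, fluorescence read-out: CD69 on human umbilical vein endothelial cell + PBMC co-culture, 24 h post-dosing. Gain or loss of signal fitted bidirectionally against DMSO baseline.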

Read-out in experiment [6]: Monocyte Chemoattractant Protein-1 (MCP1), CCL2 (gene 6347)
Put plainly: BSK_SAg_MCP1: BioMAP Diversity Plus: SAg Assay for Monocyte Chemoattractant Protein-1 (MCP1) Biomarker Activity (AID 2283090). Particulars: primary human HUVEC with PBMC; actives raise or lower the signal. Summed up:
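MCP-1 levels in the endothelial–PBMC SAg co-culture were quantified by ELISA at 24 h post-dosing; both increases and decreases versus DMSO scored. Cytotoxicity monitored by SRB total protein in parallel cultures.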

Read-out in experiment [7]: E-selectin (Homo sapiens) (UniProt P16581)
Put plainly: BSK_SAg_Eselectin: BioMAP Diversity Plus: SAg Assay for Eselectin Biomarker Activity (AID 2283091). Particulars: primary human HUVEC with PBMC; actives raise or lower the signal. Summed up: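 Primary human endothelial cells and peripheral blood mononuclear cells were co-cultured and exposed to chemical for 24 hours. E-selectin levels were then quantified by ELISA, with bidirectional curve fitting normalised to DMSO controls.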

Experiment [8] is described as follows: BSK_SAg_PBMCCytotoxicity: PBMC Cytotoxicity Assessment in the BioMAP Diversity Plus: SAg Assay (AID 2283093).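 For AC50: PBMC superantigen activated with SEB plus TSST-1 one hour after compound addition.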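 Note: PBMC viability measured as Alamar Blue reduction fluorescence at 546/580 nm; fitted both ways against DMSO so a hit may be loss or gain of signal.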 Conditions: primary human HUVEC with PBMC. The procedure, abridged:
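HUVEC/PBMC co-culture; PBMC exposed to chemical 1 h before SEB and TSST-1 activation (20 ng/mL each), incubated 90 h, then Alamar Blue 6 h, fluorescence 546/580 nm. Bidirectional fit versus DMSO baseline.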

Read-out in experiment [9]: Interleukin-8 (IL8), CXCL8 (gene 3576)
The experiment is described as follows: BSK_SAg_IL8: BioMAP Diversity Plus: SAg Assay for Interleukin-8 (IL8) Biomarker Activity (AID 2283094). Particulars: primary human HUVEC with PBMC; actives raise or lower the signal. Summed up:
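ELISA read-out of IL-8 in a primary human vascular co-culture (umbilical vein endothelium plus PBMC), taken 24 h after compound addition. Values derive from bidirectional fits against DMSO negative controls.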

Experiment [10] in a line: BSK_SAg_Proliferation: Cell Proliferation Assessment in the BioMAP Diversity Plus: SAg Assay (AID 2283095).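 Note: relative cell number as total protein by SRB absorbance in sub-confluent culture.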 Particulars: primary human HUVEC with PBMC. Summed up:
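Cells (endothelium plus PBMC, human primary) were dosed with chemical, cultured 96 h, fixed in 10% TCA and stained with 0.1% SRB. Absorbance at 560 nm gave relative protein, fitted bidirectionally relative to DMSO.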

Experiment [11] in a line: BSK_SAg_SRB: Viability Assessment in the BioMAP Diversity Plus: SAg Assay (AID 2283096).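 Note: cells read one day after compound addition; hits may be either gain or loss of signal compared with DMSO.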 Conditions: primary human HUVEC with PBMC. The procedure, abridged:
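Human umbilical vein endothelial cells co-cultured with PBMC, read 24 h after compound dosing. Total protein measured by sulforhodamine B staining (0.1% SRB after 10% TCA fixation, absorbance 560 nm); bidirectional fit versus DMSO baseline.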

Read-out in experiment [12]: Tumor necrosis factor (Homo sapiens) (UniProt P01375)
The experiment is described as follows: BSK_LPS_TNFa: BioMAP Diversity Plus: LPS Assay for Tumour Necrosis Factor alpha (TNFa) Biomarker Activity (AID 2283085). Particulars: primary human HUVEC with PBMC; actives raise or lower the signal. Summed up:
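Read-out is ELISA of TNFa in primary human endothelial cell–PBMC co-cultures at 24 h after compound. Activity in either direction was fitted against DMSO.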

Read-out in experiment [13]: Monokine induced gamma interferon (MIG), CXCL9 (gene 4283)
Put plainly: BSK_SAg_MIG: BioMAP Diversity Plus: SAg Assay for Monokine induced gamma interferon (MIG) Biomarker Activity (AID 2283092). Particulars: primary human HUVEC with PBMC; actives raise or lower the signal. The procedure, abridged:
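ELISA readout of MIG/CXCL9; primary human umbilical vein endothelial cells co-cultured with peripheral blood mononuclear cells; 24 h post-dose; gain/loss fit vs DMSO baseline.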

Experiment [14] addresses human CYP2B6, CYP2B6 (gene 1555) (UniProt P20813). The experiment is described as follows: NVS_ADME_hCYP2B6: NovaScreen (NVS) CYP450-related Enzyme Activity (ADME) Assay for human CYP2B6 (AID 2283101; active = hit-call score of the fitted dose curve at least 0.9, where 1 is the maximum). The procedure, abridged: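 Fluorescence-based enzyme activity of recombinant human CYP2B6, measured 1 h post-dose against acetonitrile vehicle baseline. Screened at a single concentration of 10 uM in duplicate before concentration-response follow-up.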

Sequence of E-selectin (Homo sapiens) (P16581 whole entry, looked up): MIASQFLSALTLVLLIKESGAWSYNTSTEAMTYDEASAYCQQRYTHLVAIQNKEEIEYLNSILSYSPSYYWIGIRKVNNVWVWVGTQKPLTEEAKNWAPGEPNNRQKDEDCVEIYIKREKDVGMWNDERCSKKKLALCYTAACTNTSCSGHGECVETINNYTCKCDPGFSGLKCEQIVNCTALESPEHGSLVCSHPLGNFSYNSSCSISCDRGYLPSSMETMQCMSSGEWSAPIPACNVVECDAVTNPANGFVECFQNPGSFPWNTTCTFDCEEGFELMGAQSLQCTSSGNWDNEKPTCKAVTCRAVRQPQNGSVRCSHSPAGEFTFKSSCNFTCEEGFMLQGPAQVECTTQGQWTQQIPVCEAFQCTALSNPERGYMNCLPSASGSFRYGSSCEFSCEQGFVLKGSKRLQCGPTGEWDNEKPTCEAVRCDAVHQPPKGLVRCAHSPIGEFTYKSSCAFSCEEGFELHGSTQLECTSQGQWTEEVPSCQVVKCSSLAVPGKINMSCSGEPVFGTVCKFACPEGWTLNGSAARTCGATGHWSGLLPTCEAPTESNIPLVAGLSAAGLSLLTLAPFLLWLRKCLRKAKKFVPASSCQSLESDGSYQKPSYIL
Sequence of human CYP2B6, CYP2B6 (gene 1555) (P20813 whole entry, looked up): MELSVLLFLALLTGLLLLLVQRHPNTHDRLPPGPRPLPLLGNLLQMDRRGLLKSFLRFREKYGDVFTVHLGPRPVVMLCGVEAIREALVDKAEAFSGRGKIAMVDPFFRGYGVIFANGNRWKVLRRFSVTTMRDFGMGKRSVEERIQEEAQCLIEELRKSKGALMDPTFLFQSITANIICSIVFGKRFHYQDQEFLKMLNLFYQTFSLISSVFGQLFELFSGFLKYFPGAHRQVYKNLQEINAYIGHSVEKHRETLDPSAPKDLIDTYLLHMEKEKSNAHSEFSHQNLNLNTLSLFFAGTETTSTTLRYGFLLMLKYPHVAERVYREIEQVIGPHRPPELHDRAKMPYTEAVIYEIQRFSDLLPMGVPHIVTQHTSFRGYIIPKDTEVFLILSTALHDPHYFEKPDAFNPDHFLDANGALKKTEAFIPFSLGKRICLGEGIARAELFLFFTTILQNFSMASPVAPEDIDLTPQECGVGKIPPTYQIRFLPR
Sequence of Tumor necrosis factor (Homo sapiens) (P01375 whole entry, looked up): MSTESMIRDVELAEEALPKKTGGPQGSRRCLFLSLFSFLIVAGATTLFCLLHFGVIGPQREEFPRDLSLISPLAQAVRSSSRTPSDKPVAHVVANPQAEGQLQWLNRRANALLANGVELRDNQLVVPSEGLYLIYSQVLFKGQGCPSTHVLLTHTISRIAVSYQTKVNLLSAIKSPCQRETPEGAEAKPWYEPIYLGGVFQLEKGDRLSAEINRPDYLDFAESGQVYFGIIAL

A word on the AC50: it is the midpoint of the concentration-response curve, whichever way the signal moves. In the case of `O=C(O)C(F)(F)C(F)(F)C(F)(F)C(F)(F)C(F)(F)C(F)(F)C(F)(F)C(F)(F)C(F)(F)F`, the half-maximal activity concentration (AC50) in [1] is 33.2 µM (active) and 54.1 µM (active) and 54.5 µM (active); in [2] it was 24.7 µM (active) and 39 µM (active); in [3], 58.7 µM (active) and 52.5 µM (active); in experiment [4], 45.6 µM (active) and 50.6 µM (active); in experiment [5], 31.2 µM (active) and 56.6 µM (active) and 55.5 µM (active); with CD38, CD38 (gene 952) it was 30.4 µM (active) and 53 µM (active) and 51.9 µM (active). The AC50 with CD40, CD40 (gene 958) is 32.3 µM (active) and 51.6 µM (active) and 44.6 µM (active); with CD69, CD69 (gene 969), 29.2 µM (active) and 46.9 µM (active) and 46.4 µM (active); in experiment [6], 30.6 µM (active) and 50.1 µM (active) and 49.7 µM (active); in [7] it was 34.3 µM (active) and 54.9 µM (active) and 52.9 µM (active); in experiment [8], 29.8 µM (active) and 47.3 µM (active) and 51 µM (active); in experiment [9], 36.3 µM (active) and 49.4 µM (active) and 41.4 µM (active). Moreover, the AC50 is 34.1 µM (active) and 46.2 µM (active) and 47.6 µM (active) in [10]; 32 µM (active) and 53.5 µM (active) and 54.4 µM (active) in experiment [11]. Further, the outcome in experiment [2], in experiment [3] and in experiment [4] was inactive.

`CCCCCCCCCc1ccc(O)cc1`: the AC50 in experiment [1] was 32.2 µM (active); in experiment [2], 7.76 µM (active); in experiment [3] it was 23.6 µM (active); in experiment [4] it was 31.3 µM (active); in [12], 36.5 µM (active); in experiment [5], 22 µM (active). The AC50 with CD38, CD38 (gene 952) is 15.9 µM (active); with CD40, CD40 (gene 958), 20.3 µM (active); with CD69, CD69 (gene 969), 22.7 µM (active); in experiment [6] it was 29.8 µM (active); in experiment [7] it was 20 µM (active); in experiment [8], 16.2 µM (active). Also, the AC50 in experiment [9] was 20.2 µM (active); in [10] it was 14.3 µM (active); in [11] it was 23.8 µM (active).

For the molecule `CN(C)c1nc(=O)n(C2CCCCC2)c(=O)n1C`, the outcome in experiment [1] is “inactive”; in [2] it was “inactive”; in experiment [3], “inactive”; in experiment [4], “inactive”; in experiment [5], “inactive”; with CD38, CD38 (gene 952), “inactive”. In addition, the outcome with CD40, CD40 (gene 958) was “inactive”; in the experiment with CD69, CD69 (gene 969) it was “inactive”; in experiment [6], “inactive”; in [7], “inactive”; in [8], “inactive”; in experiment [9], “inactive”. Further, the result in experiment [10] and in experiment [11] was inactive.

For `CCOC(=O)C(O)(c1ccc(Cl)cc1)c1ccc(Cl)cc1`, the AC50 in experiment [1] was 39.1 µM (active); in [3] it was 28.2 µM (active); in experiment [4] it was 34 µM (active); in [5], 34 µM (active); with CD38, CD38 (gene 952) it was 29.4 µM (active); with CD40, CD40 (gene 958) it was 30.4 µM (active). The AC50 with CD69, CD69 (gene 969) is 36 µM (active); in experiment [6], 35.2 µM (active); in [7], 31.7 µM (active); in experiment [8], 33.7 µM (active); in experiment [9], 32.9 µM (active); in experiment [10], 30.9 µM (active). The AC50 in experiment [11] is 32.3 µM (active). For the same molecule, in [2], the result was inactive.

Turning to `ClC1=C(Cl)[C@]2(Cl)[C@@H]3[C@@H]4C[C@@H]([C@H]5O[C@@H]45)[C@@H]3[C@@]1(Cl)C2(Cl)Cl`, the outcome in [1] is “inactive”; in experiment [2] it was “inactive”; in experiment [3] it was “inactive”; in experiment [4] it was “inactive”; with CD69, CD69 (gene 969), “inactive”; in experiment [6], “inactive”. Besides, the outcome in experiment [7], in experiment [13], in [8] and in experiment [9] was inactive. The AC50 is 14.4 µM (active) in experiment [5]; 14.4 µM (active) with CD38, CD38 (gene 952); 11.2 µM (active) in the experiment with CD40, CD40 (gene 958); 20 µM (active) in experiment [10]; 20 µM (active) in [11]; 3.88 µM (active) in experiment [14].

Consider `C1CC2OC2CC1C1CO1` (stereo unspecified), for which the outcome in [1] was “inactive”; in [2], “inactive”; in [3], “inactive”; in experiment [4] it was “inactive”; in [5] it was “inactive”; with CD38, CD38 (gene 952), “inactive”. Also, the outcome in the experiment with CD40, CD40 (gene 958) is “inactive”; with CD69, CD69 (gene 969), “inactive”; in [6], “inactive”; in experiment [7] it was “inactive”; in experiment [13], “inactive”; in experiment [8] it was “inactive”. For the same molecule, the result in [9], in [10] and in [11] was inactive.
